This is part of a sample that, as a whole, favours compounds with a hit. Of some 83,000 tested, about 20% had one in any assay.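 In brief: 96-well plates, 48 h treatment, single concentration, percent growth endpoint.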 Unmarked numbers belong to inactive results. Calls of active or inactive are those of the source. Rule for the calls: active = growth percent below 10; inactive = the rest.

The source of these data is PubChem BioAssay (NCI).

This assay has as its system SF-268 CNS. In words: NCI-60 one-dose screen, 48 h (100 = growth as untreated, 0 = no growth, -100 = all killed). The note with it: 10 µM unless noted.
`O=C(/C=C/c1ccc(Cl)cc1)c1ccc(NC(=O)N2CCN(c3cc4c(cc3F)c(=O)c(C(=O)O)cn4C3CC3)CC2)cc1`: the growth is 89.3%.
With `O=C(/C=C(/C=C/c1csc2ccccc12)OB(F)F)/C=C/c1csc2ccccc12`, the growth is 5.79% (active).
The result for `CN1CCN(C(=O)[C@]23CCC(C)(C)C[C@H]2C2=CC[C@@H]4[C@@]5(C)C/C(=C/c6cccnc6)C(=O)C(C)(C)[C@@H]5CC[C@@]4(C)[C@]2(C)CC3)CC1` reads 68.3%.
As for `CC1=CCC(OC(=O)C(C)(O)CCC(O)(C(=O)OC2(C)C=CC(O)(C(C)C)CC2)C(C)C)(C(C)C)CC1` (stereo not drawn), the growth was 101%.
On to `NC1=NN=C(N)C1=Cc1cc2ccccc2n2nnnc12`, for which the growth is 98.6%.
The value for `COc1ccc(NC(N)=NCCCOc2ccc(F)cc2)cc1` was 77.7%; that for `O=C1c2ccc3c4c(ccc(c24)C(=O)N1CCCNCc1ccccc1)C(=O)N(CCCNCc1ccccc1)C3=O` was -71.4% (active).
With `O=C(NCCNc1nccc(-c2c(-c3cccc(F)c3)nc3sccn23)n1)c1ccc(Cl)cc1`, the growth was 67.9%.
The result for `C=C1C(=O)O[C@H]2[C@H]1CC/C(COC(=O)NCCc1c[nH]c3ccc(OC)cc13)=C\CC[C@@]1(C)O[C@@H]21` reads 60.1%; that for `COc1cc(CC(=O)c2ccc(O)c(OC)c2)ccc1O`, 102%.
`CCN(CC)c1ccc(/C=N/NC(=O)CSc2nc3ccccc3c(=O)n2CCc2ccc(S(N)(=O)=O)cc2)c(O)c1`: the growth was 32.5%.
Regarding `Cc1ccc(-n2c3c(c(-c4ccccc4)c2-c2ccccc2)C2=NCCN2C=N3)cc1`, the growth was 96.2%.
The result for `CN1CCN(C(=O)[C@]23CCC(C)(C)C[C@H]2C2=CC[C@@H]4[C@@]5(C)C/C(=C/c6ccncc6)C(=O)C(C)(C)[C@@H]5CC[C@@]4(C)[C@]2(C)CC3)CC1` reads 64.4%; that for `C=C(C)[C@@H]1CC[C@]2(C(=O)N3CCN(C)CC3)CC[C@]3(C)[C@H](CC[C@@H]4[C@@]5(C)C/C(=C/c6cccnc6)C(=O)C(C)(C)[C@@H]5CC[C@]43C)[C@@H]12`, 72.7%.
The value for `N/C(=N\C(N)=N\c1nc2ccccc2s1)c1cccc(Cl)c1` was 83.6%; that for `CCOC(=O)Nc1ccc(-c2ccc3c(c2)NC(=O)/C3=C\c2ccc[nH]2)cc1` was 100%; that for `CCNC(=O)Oc1ccc(/C(=C(\C)c2ccccc2)c2ccc(OCCN(CC)CC)cc2)cc1` was 80.1%.
With `CCOC(=O)/C(C#N)=C1/NNC(=Nc2cccnc2)S1`, the growth was 100%.
Consider `COc1cccc(-c2nc3occn3c2-c2ccnc(NCCCNS(=O)(=O)c3ccc(C(F)(F)F)cc3)n2)c1`, for which the growth is 75%.
Take `CC(=O)Nc1ccc(-n2cnc3cc(-c4ccc(OCCN5CCCCC5)cc4)ccc32)cc1`: the growth was 84.1%.
On to `Cn1ccnc1C(=O)/C=C/c1ccc(CC(=O)Nc2ccc(Cl)cc2)cc1`, for which the growth is 7.98% (active).
On to `C=CCN1C(=O)/C(=C/C(=O)OC)S/C1=N\NC(=O)c1cc2ccc1/C=C\c1ccc(cc1)/C=C\2`, for which the growth was 103%.
For `COc1ccc(/C=C(\C#N)n2nc3cccc(F)c3n2)cc1`, the growth was 104%.
On to `N/C(=N\C(N)=N\c1nc2ccccc2s1)c1cnccn1`, for which the growth is 26.5%.
As for `Cc1c(C(=O)NCCC(=O)NO)sc2ncnc(Nc3ccc(NC(=O)Nc4cccc(C(F)(F)F)c4)cc3)c12`, the growth was 93.4%.
In the case of `O=C(Nc1ccc(-c2ccc3c(c2)NC(=O)/C3=C\c2ccc[nH]2)cc1)NC1CC1`, the growth is 103%.
For `S=c1cc(S)c2cc(Br)ccc2[nH]1`, the growth was 99%.
In the case of `CCCCOc1ccc(/C=N/Nc2cc(C)nc3ccc(Br)cc23)cc1`, the growth is 88.3%.
For `N/C(=N\C(N)=N\c1nc2ccccc2s1)c1ccnc(Br)c1`, the growth is 50%.
The value for `COc1cc(NC(C)CCCNC(=O)CCC(=O)NCCCNCCCCCCCCNCCCNC(=O)CCC(=O)NCCCC(C)Nc2cc(OC)cc3cccnc23)c2ncccc2c1` (stereo not drawn) was 52.2%; that for `COc1cc2nc(-c3ccc(C(F)(F)F)cc3)cc(OCCCN3CCOCC3)c2cc1OC` was 56.1%; that for `O=C(Cn1c[n+](CC(=O)c2ccc(-c3ccccc3)cc2)c2ccccc21)Nc1cccc2cccnc12` was 20.3%.
Regarding `CC(Oc1ccc(C(=O)O)cc1C(F)(F)F)c1ccc(Oc2ccccc2)cn1` (stereo not drawn), the growth is 94.6%.
The value for `O=C(Nc1ccc(F)cc1)Nc1ccc(NC(=O)c2cc(Cl)nc3ccccc23)cc1` was 68.1%.
Take `O=C(CCN1CCCC1)Nc1ccc2c(Nc3ccc(F)cc3)c3ccccc3nc2c1`: the growth was 16.3%.
Regarding `CC(Sc1nc2ccccc2c(=O)n1CCc1ccc(S(N)(=O)=O)cc1)C(=O)Nc1ccc(Cl)cc1` (stereo not drawn), the growth was 74.7%.
With `O=C(N/N=C/c1cc2ccccc2n2nnnc12)Nc1ccccc1`, the growth was 101%.
Turning to `CC1(C)CC(=O)C2=C(C1)N(c1ccc(F)cc1F)C(N)=C(C#N)C2c1cc(Br)ccc1F` (stereo not drawn), the growth was 103%.
